Here are results for 10 molecules from PubChem BioAssay (NCATS).

Values joined by “and” are separate entries in the source; they are usually repeats but may differ in a detail not shown here. Equal entries are not always repeated. Records with an inconclusive call do not appear. Active and inactive are the calls of the source. Unless noted, the call rests on the fitted dose curve; in most records, active means well fitted curve in the direction sought with a large enough effect; inconclusive means small, poorly fitted or top-dose-only effect, or another doubt; inactive means no such curve, though single readings can be large; an effect the other way counts as inactive or inconclusive.

The nature of test [1]: qHTS Assay for Lipid Storage Modulators (AID 1519; calls by dose curve; on activity change, negative = inhibition: on the % scale 0 is the no-effect control and ±100 the full control effect). As to conditions: Drosophila S3 cells, BODIPY lipid droplet/cell ratio, laser cytometry, cells loaded with oleic acid; for activity change, negative = inhibition: at 57.5 µM (top of the series). The procedure, abridged:
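Cells seeded at 5,000 per well were treated with compounds over a concentration series and loaded with oleic acid (400 uM, as added). Lipid droplet fluorescence (488 nm excitation, 500-530 nm channel) was read by laser-scanning cytometry and normalized to 20 uM Triacsin C.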

Test [2] addresses DNA repair nuclease/redox regulator APEX1 (Homo sapiens) (UniProt P27695). Briefly: qHTS Validation Assay for Inhibitors of the Human Apurinic/apyrimidinic Endonuclease 1 (APE1) (AID 1705;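 further: TAMRA fluorescence gain over two minutes as APE1 cuts a quenched THF abasic duplex; on the % scale 0 is the no-effect control and ±100 the full control effect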). Particulars: purified APE1 endonuclease activity, fluorescence, titration; series mostly up to 57.1 µM. The procedure, abridged: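 Substrate: 50 nM final fluorophore/quencher THF-abasic duplex. Enzyme preincubated with compounds 15 min, RT. Progress derived from fluorescence difference, third minus first kinetic read.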

A short description of test [3]: qHTS for differential inhibitors of proliferation of Plasmodium falciparum line 7G8 (AID 1815).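 Further: parasite growth measured after three days of incubation.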 Further: potency means the concentration at half of the fitted maximal effect.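 On activity change, negative = inhibition: plate controls were vehicle wells for no effect and reference inhibitor wells for full effect.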 As to conditions: Plasmodium falciparum 7G8 proliferation inhibition; series mostly up to 28.7 µM.
Test [4] can be described thus: qHTS for differential inhibitors of proliferation of Plasmodium falciparum line GB4 (AID 1816).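 Further: parasite growth measured after 72 h incubation.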 Further: potency means the concentration at half of the fitted maximal effect.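 On activity change, negative = inhibition: 0% = vehicle DMSO and -100% = reference inhibitor.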 As to conditions: Potency: Plasmodium falciparum GB4 proliferation inhibition; series mostly up to 28.7 µM.
Test [5] can be described thus: qHTS for differential inhibitors of proliferation of Plasmodium falciparum line 3D7 (AID 1876). Further: potency means the concentration at half of the fitted maximal effect. Particulars: P. falciparum 3D7 proliferation inhibition; series mostly up to 28.7 µM.
Test [6] can be described thus: qHTS for differential inhibitors of proliferation of Plasmodium falciparum line Dd2 (AID 1882). Further: nearly all actives have a fitted effect of over 65% in size. Further: potency means the concentration at half of the fitted maximal effect.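 On activity change, negative = inhibition: compound exposure of 72 h on infected erythrocytes; plate controls were DMSO vehicle for no effect and 0.29 µM artemisinin for full effect.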 Particulars: Potency: Plasmodium falciparum Dd2 proliferation inhibition; series mostly up to 28.7 µM. The procedure, abridged: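 RBC culture, 0.3% parasitemia / 2.5% Hct final; cpd added by pin tool in DMSO; 72 h, 37 C, 5% CO2; lysis buffer + SYBR Green I, o/n RT dark; FI 485/535; norm. to artemisinin 0.29 uM and DMSO.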

The nature of test [7]: qHTS for differential inhibitors of proliferation of Plasmodium falciparum line W2 (AID 1883).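 Further: parasites grown with compound for 72 h before lysis and staining.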 Further: potency means the concentration at half of the fitted maximal effect.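 On activity change, negative = inhibition: 0% = vehicle wells and -100% = control inhibitor wells.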 Particulars: Potency: Plasmodium falciparum W2 proliferation inhibition; series mostly up to 28.7 µM.
Test [8] in a line: qHTS for differential inhibitors of proliferation of Plasmodium falciparum line HB3 (AID 1886).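 Further: parasites grown with compound for 72 h before SYBR Green readout.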 Further: potency means the concentration at half of the fitted maximal effect.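 On activity change, negative = inhibition: plate controls were vehicle for no effect and reference inhibitor for full effect.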 Particulars: Potency: Plasmodium falciparum HB3 proliferation inhibition; series mostly up to 28.7 µM.
In test [9] the target is ATP-dependent DNA helicase Q1 (Homo sapiens) (UniProt P46063). Briefly: qHTS Validation Assay for Inhibitors of RecQ-Like Dna Helicase 1 (RECQ1) (AID 2353).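 Further: plate controls were DMSO vehicle for no effect and enzyme-free control for full effect.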 As to conditions: recombinant RECQ1 helicase DNA unwinding assay; series mostly up to 25.6 µM. The procedure, abridged: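 RECQ1T1 50 nM; forked duplex (20 bp + 30-nt ss tails) 200 nM, ATP 2 mM final; pH 8.0, 2 mM MgCl2, 2.5 ug/ml poly(dI-dC); 15 min compound preincubation; discontinuous kinetic read over 2 h at RT.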
ATP-dependent DNA helicase Q1 (Homo sapiens), sequence (P46063 whole entry, looked up): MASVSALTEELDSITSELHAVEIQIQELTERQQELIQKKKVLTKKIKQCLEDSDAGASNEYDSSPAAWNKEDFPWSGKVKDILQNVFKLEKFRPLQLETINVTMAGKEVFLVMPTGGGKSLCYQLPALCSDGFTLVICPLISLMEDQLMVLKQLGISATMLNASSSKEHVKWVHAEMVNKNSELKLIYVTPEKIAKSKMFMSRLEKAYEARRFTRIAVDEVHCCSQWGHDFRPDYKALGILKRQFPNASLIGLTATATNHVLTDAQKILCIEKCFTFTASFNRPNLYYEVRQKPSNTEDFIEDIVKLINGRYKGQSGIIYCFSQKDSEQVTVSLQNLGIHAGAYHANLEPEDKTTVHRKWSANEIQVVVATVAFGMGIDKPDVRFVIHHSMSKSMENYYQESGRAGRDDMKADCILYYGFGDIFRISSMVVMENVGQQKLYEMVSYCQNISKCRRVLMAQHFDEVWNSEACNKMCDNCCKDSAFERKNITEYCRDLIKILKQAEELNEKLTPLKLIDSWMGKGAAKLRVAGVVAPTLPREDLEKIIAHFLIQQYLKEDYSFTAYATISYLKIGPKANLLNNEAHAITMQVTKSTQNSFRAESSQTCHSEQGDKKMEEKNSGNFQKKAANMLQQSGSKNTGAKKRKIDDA

Test [10] can be described thus: Cytometric Cell-Based qHTS for Inhibitors of the mTORC1 Signaling Pathway in MEF (Tsc2-/-, p53-/-) Cells (AID 2660).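 Further: Tsc2 and p53 null MEFs carrying empty vector with compound for 24 h; percent of cells above a phospho-rpS6 to PI ratio cutoff in each well; plate controls were DMSO for no effect and rapamycin for full effect.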 Particulars: mTORC1 pathway cytometry; series mostly up to 38.3 µM. The procedure, abridged:
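Percent of cells positive for normalized phospho-S6 staining is reported, with the cutoff set from rapamycin (7.5 nM) versus DMSO wells. Tsc2-/-, p53-/- MEFs received compound for 24 hrs.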

Test [11] in a line: High Content Imaging Cell-Based qHTS for Inhibitors of the mTORC1 Signaling Pathway in MEF (Tsc2-/-, p53-/-) Cells (AID 2666).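 Further: percent of cells scored positive for phospho-rpS6 Ser235/236 immunostaining by imaging.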 Particulars: at 38.3 µM (top of the series). The procedure, abridged:
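Tsc2-/-, p53-/- MEFs (empty-vector stable) grown in DMEM + 10% FBS were exposed to compounds for 24 hrs at 37 degree Celsius, fixed, and stained with Alexa-488 anti-phospho-rpS6 Ser235/236 plus Hoechst. Imaging gave the percentage of positive cells per well.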

Test [12] is described as follows: High Content Imaging Cell-Based qHTS for Inhibitors of the mTORC1 Signaling Pathway in MEF Cells (AID 2667).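 Further: Tsc2-/- p53-/- MEFs stably re-expressing wild-type Tsc2 exposed 24 h; plate controls were DMSO wells for no effect and rapamycin control wells for full effect.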 As to conditions: series mostly up to 38.3 µM. The procedure, abridged:
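Tsc2-/-, p53-/- MEFs stably re-expressing WT Tsc2, grown in DMEM + 10% FBS, were treated with compounds for 24 hrs at 37 degree Celsius, fixed, and stained with Alexa-488 phospho-rpS6 Ser235/236 antibody plus Hoechst; results given as % positive cells.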

Test [13] in a line: Validation screen for small molecules that induce DNA re-replication in MCF 10A normal breast cells (AID 463097). Further: nearly all actives have a fitted effect of over 60% in size. Further: potency means the concentration at half of the fitted maximal effect. Particulars: MCF 10A cells, DNA re-replication phenotype imaging; series mostly up to 46.1 µM. The procedure, abridged: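 Following 48 hr compound incubation (37 C, 5% CO2), MCF 10A cells receive Hoechst for 40 min at 37 C. Nuclei are then scanned (excitation 405 nm, emission 500-530 nm) for total fluorescence intensity.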

Test [14] deals with Endonuclease 4 (Escherichia coli (strain K12)) (UniProt P0A6C1). Briefly: Counterscreen for APE1 Inhibitors: qHTS Validation Assay for Inhibitors of Endonuclease IV (AID 1708). Further: on the % scale 0 is the no-effect control and ±100 the full control effect. Particulars: E. coli endonuclease IV, DNA cleavage fluorescence; series mostly up to 57.1 µM. The procedure, abridged:
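The reaction buffer contained 50 mM Tris-HCl pH 7.5, 50 mM NaCl, 2 mM MgCl2, 1 mM DTT and 0.01% Tween-20. Incision of a 50 nM fluorophore/quencher THF substrate by 2 nM enzyme was measured kinetically.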

A short description of test [15]: qHTS for differential inhibitors of proliferation of Plasmodium falciparum line D10 (AID 1877).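 Further: parasites grown with compound for 72 h before DNA staining.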 Further: potency means the concentration at half of the fitted maximal effect.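 On activity change, negative = inhibition: plate controls were vehicle wells for no effect and reference inhibitor wells for full effect.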 As to conditions: series mostly up to 28.7 µM.
Test [16] can be described thus: Cytometry Cell-Based qHTS for Inhibitors of the mTORC1 Signaling Pathway in MEF cells (AID 2668).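 Further: Tsc2-/- p53-/- mouse embryonic fibroblasts stably re-expressing wild-type Tsc2; percent cells positive for phospho-rpS6 Ser235/236 relative to propidium iodide stain; plate controls were DMSO wells for no effect and 7.5 nM rapamycin control wells for full effect.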 As to conditions: mTORC1 pathway readout; series mostly up to 38.3 µM. The procedure, abridged:
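In MEFs grown in DMEM + 10% FBS, a 24 hrs compound exposure preceded imaging of phospho-rpS6 Ser235/236 by laser-scanning cytometry.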

The target in test [17] is RecQ-like DNA helicase BLM (Homo sapiens) (UniProt P54132). Briefly: qHTS Validation Assay for Inhibitors of Bloom's syndrome helicase (BLM) (AID 2364). Further: potency means the concentration at half of the fitted maximal effect.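 On activity change, negative = inhibition: plate controls were DMSO vehicle for no effect and enzyme-free control for full effect.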 As to conditions: BLM helicase DNA unwinding, fluorescence, in vitro; series mostly up to 57.1 µM. The procedure, abridged:
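Forked 20-bp duplex substrate (200 nM, TAMRA/BHQ-2) plus 2 mM ATP added after 15 min compound preincubation with 50 nM enzyme, pH 8.0, poly(dI-dC) 2.5 ug/ml. Strand separation followed by fluorescence (525/598 nm) over 2 h, normalized to enzyme-free and DMSO controls.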

The mark [18] stands for this setting: measured here: cell count channel max response.
[19] abbreviates: measured here: lipid channel max response.

RecQ-like DNA helicase BLM (Homo sapiens), sequence (P54132 whole entry, looked up): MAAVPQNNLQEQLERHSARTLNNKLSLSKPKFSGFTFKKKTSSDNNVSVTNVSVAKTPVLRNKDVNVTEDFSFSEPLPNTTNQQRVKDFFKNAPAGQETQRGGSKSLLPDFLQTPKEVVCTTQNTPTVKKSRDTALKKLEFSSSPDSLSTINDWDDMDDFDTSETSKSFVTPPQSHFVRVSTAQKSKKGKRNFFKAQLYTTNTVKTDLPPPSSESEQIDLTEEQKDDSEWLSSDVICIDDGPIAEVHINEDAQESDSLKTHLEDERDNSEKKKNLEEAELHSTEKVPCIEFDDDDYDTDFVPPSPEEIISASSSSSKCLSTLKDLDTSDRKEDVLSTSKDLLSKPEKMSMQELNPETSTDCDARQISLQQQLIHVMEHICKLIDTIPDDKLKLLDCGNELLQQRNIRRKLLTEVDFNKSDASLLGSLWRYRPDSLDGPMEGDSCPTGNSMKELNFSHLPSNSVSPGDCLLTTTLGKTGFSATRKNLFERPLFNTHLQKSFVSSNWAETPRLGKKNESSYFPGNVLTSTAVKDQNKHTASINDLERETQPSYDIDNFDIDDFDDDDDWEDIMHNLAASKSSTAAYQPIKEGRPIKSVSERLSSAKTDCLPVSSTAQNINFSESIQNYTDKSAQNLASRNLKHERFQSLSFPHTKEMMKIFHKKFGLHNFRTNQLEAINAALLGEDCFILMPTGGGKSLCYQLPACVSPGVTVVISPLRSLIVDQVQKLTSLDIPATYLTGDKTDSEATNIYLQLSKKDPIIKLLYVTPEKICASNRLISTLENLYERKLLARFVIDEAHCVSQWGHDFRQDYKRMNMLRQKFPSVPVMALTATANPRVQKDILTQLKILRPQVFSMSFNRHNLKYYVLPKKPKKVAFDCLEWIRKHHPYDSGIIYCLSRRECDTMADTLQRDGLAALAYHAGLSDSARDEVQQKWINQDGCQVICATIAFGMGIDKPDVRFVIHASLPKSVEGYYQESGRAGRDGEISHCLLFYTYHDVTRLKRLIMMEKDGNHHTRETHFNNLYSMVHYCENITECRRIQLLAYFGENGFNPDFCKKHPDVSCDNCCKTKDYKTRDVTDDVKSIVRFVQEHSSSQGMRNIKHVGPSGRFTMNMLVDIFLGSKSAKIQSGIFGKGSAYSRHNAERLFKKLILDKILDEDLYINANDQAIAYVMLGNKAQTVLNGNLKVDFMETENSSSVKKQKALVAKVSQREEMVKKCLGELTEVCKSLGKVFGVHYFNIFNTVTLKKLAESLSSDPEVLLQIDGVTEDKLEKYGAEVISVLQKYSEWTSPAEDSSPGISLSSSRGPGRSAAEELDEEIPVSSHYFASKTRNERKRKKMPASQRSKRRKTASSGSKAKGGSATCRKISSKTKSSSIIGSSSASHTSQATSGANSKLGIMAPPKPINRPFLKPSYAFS
DNA repair nuclease/redox regulator APEX1 (Homo sapiens), sequence (P27695 whole entry, looked up): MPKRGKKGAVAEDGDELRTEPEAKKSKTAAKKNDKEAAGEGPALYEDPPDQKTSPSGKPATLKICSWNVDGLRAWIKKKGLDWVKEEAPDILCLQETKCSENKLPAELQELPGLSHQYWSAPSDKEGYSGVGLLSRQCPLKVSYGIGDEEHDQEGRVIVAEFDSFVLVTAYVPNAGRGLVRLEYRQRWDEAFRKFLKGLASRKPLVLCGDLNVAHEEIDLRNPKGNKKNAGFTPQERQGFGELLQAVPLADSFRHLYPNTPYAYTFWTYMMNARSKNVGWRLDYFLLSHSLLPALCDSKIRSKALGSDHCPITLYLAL

In the case of `O=NN(CCCl)C(=O)NCCCl`, the activity change, negative = inhibition in [1] was -2.32% (inactive). The max response in test [1] (setting [18]) is -3.08%; in test [1] (setting [19]), -6.13%. The outcome in test [2], in test [9], in [10], in test [11] and in test [12] was inactive. In addition, the Potency entry in [3], in test [4], in test [5], in [6], in test [7] and in [8] was “inactive” throughout. The Potency result in test [13] was “inactive”.

As to `O=C1CCc2cc(OCCCCc3nnnn3C3CCCCC3)ccc2N1`, the activity change, negative = inhibition in test [1] is -9.74% (inactive). The max response in test [1] (setting [18]) is -20.7%; in test [1] (setting [19]), -27.2%. The result in test [2], in [9], in test [10], in test [11] and in [12] was inactive. Also, the Potency in test [3] was 14.1 µM (active). In addition, the Potency result in test [6] and in [13] was “inactive” in each case.

For `OC(CN1CCC(Cc2ccc(F)cc2)CC1)c1ccc(Cl)cc1` (stereo unspecified), the outcome in [2], in test [14], in test [9], in test [10], in test [11] and in [12] was inactive. Moreover, the Potency in [3] was 0.501 µM (active); in test [4] it was 0.355 µM (active); in [5] it was 1.26 µM (active); in [15] it was 2.51 µM (active); in test [6] it was 1.26 µM (active); in test [7] it was 0.282 µM (active). Further, the Potency in test [8] was 1.41 µM (active).

As to `O=C(Nc1nc2ccccc2n1CCN1CCOCC1)c1cccc([N+](=O)[O-])c1`, the molecule was classed as inactive in test [10] and in [11].

Turning to `O=C(O)COCCN1CCN(C(c2ccccc2)c2ccc(Cl)cc2)CC1` (stereo unspecified), in test [1], the activity change, negative = inhibition was 5.98% (inactive). The max response in [1] (setting [18]) was 4.08%; in test [1] (setting [19]), 13.6%. Besides, the result in test [10] and in test [16] was inactive.

On to `C[C@]12CCC(=O)C=C1CC[C@@H]1[C@@H]2[C@@H](O)C[C@@]2(C)[C@H]1CC[C@]2(O)C(=O)CO`, for which the molecule was classed as inactive in test [10], in test [11] and in test [12].

Turning to `CC(C)NCC(O)COc1ccc(COCCOC(C)C)cc1` (stereo unspecified), the result in test [14], in test [9], in test [10], in test [11] and in [12] was inactive. Moreover, the Potency result in [5], in test [15], in test [6], in test [8], in test [17] and in test [13] was “inactive” each time.

Take `O=c1n(CCCN2CCN(c3cccc(Cl)c3)CC2)nc2ccccn12`: the activity change, negative = inhibition in test [1] is 10.8% (inactive) and -2.4% (inactive). Moreover, the max response was 20.6% and -14.9% in [1] (setting [18]); 37% and -15.6% in test [1] (setting [19]). The call in test [2], in test [14], in test [9], in test [10], in test [11] and in test [12] was inactive. Besides, the Potency entry in test [5], in test [15], in test [6], in test [8], in [17] and in test [13] was “inactive” each time.

Turning to `CC(C)(Sc1ccc(CCN(CCCCC2CCCCC2)C(=O)NC2CCCCC2)cc1)C(=O)O`, the activity change, negative = inhibition in test [1] is -0.767% (inactive). For the same molecule, the figures for the max response in [1] (setting [18]) and in test [1] (setting [19]) were 16.5% and 13.3%, respectively. Besides, the molecule was classed as inactive in [2], in [10], in test [11] and in test [12]. Moreover, the Potency entry in test [5], in test [15], in test [6] and in [8] was “inactive” each time. Besides, the Potency was 28.2 µM (active) in test [17] and 12.6 µM (active) in test [13].

`Cc1cccc(-c2[nH]c(C(C)(C)C)nc2-c2ccc3nccnc3c2)n1`: the molecule was classed as inactive in test [10], in test [11] and in [12].
